# Assay results reported in the supplement of paper PMC10338343.
# ± gives the standard deviation.
# Key:
# [1] = test system: MILI (PIWIL2) piRISC loaded with L1MC piRNA (26 nt); assay: pre-steady-state target cleavage rate (min^-1); guide: L1MC piRNA 5'p-UAACUAAAUACUAUGCAAGCUGUAGG; higher = faster piRNA-guided slicing of the target; conditions: auxiliary factor: 500 nM mouse GTSF1
# Outline: (§1)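 Active affinity-purified piRISC (1 nM) loaded with one synthetic guide was mixed with a transcribed, DNA-blocked target RNA library (0.1 nM), with or without 500 nM GTSF1 partner protein, in HEPES–potassium acetate buffer at 33 °C for 0–8 or 0–960 min. Uncleaved targets were sequenced, normalised to depth and to weakly complementary targets, and pooled across three trials, with k3 capped at 0.0001 min^-1. The pre-steady-state cleavage rate was determined with a burst-and-steady-state fit.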
# [2] = test system: EfPiwi piRISC loaded with L1MC piRNA (26 nt); assay: pre-steady-state target cleavage rate (min^-1); auxiliary factor: 500 nM Ephydatia muelleri Gtsf1; guide: L1MC piRNA 5'p-UAACUAAAUACUAUGCAAGCUGUAGG; MIWI and MILI are mouse PIWI proteins and EfPiwi is from a freshwater sponge; tags in brackets are library labels; higher = faster piRNA-guided slicing of the target
# Outline: as §1
Sequence,pre-steady-state target cleavage rate [1],pre-steady-state target cleavage rate [2]
UCCUGGAUCAGCUUGCAUAGUUAAUAGUUA,0.017 ± 0.0066,0.00344 ± 0.003
UCCUGCUACAGCUUGCAUAGUUUUUAGAAA,0.0163 ± 0.0061,0.00343 ± 0.0019
UCCUGGAACAGCUUGCAUACUAUUUAGAUA,0.013 ± 0.0053,0.00312 ± 0.0022
UCCUGGAUGAGCUUGCAUAGAAUUUAGUAA,0.0264 ± 0.011,0.00272 ± 0.0027
UCCUCCUACAGCUUGCAUAGUAUUUAGAAA,0.18 ± 0.028,0.00581 ± 0.0024
UCCUGGAUCAGCUUGCAAAGUAUUUACAAA,0.0432 ± 0.012,0.00563 ± 0.0037
UCCUGGAACAGCUUGCUAUAGUAUUUAGUUA,0.028 ± 0.0077,0.00682 ± 0.0023
UCCUGCUACAGCUUGCAUACUAUUUACUUA,0.0359 ± 0.011,0.00325 ± 0.0023
UCCUGGAUGAGCUUGCAUAGUAUUAAGAAA,0.0183 ± 0.0092,0.004 ± 0.0026
UCCUGGAUCAGCUUGCAUUGUAUUUAGUAA,0.144 ± 0.014,0.00441 ± 0.0018
UCCUGCUACAGCUUGCAUAGUAUAAUGAAA,0.0499 ± 0.018,0.00473 ± 0.0032
UCCUGGAUGAGCUUGCAUUGUAUUUAGAUA,0.156 ± 0.038,0.00248 ± 0.0021
UCCUCCUACAGCUUGCAUAGUUUUUACAAA,0.0506 ± 0.013,0.00552 ± 0.0037
UCCUCGUACAGCUUGCAUAGUAUUUAGAUA,0.177 ± 0.025,0.00437 ± 0.0019
UCCUCCUACAGCUUGCAUAGUAUUUUCUUA,0.126 ± 0.027,0.00493 ± 0.003
UCCUCCUACAGCUUGCAUAAGUAUUUAGUUA,0.0109 ± 0.0055,0.00345 ± 0.0019
UCCUGGAUGUCCUUGCAUAGUAUUUAGCUUA,0.0698 ± 0.014,0.0051 ± 0.0028
UCCUGCUUGAGCUUGCAUAGUAUUUAGAAA,0.148 ± 0.027,0.00479 ± 0.0016
UCCUGCUUCAGCUUGCAUAGUAUUUACAAA,0.212 ± 0.047,0.00462 ± 0.0025
UCCUGCUACAGCUAGCAUAGUAUUUAGAUA,0.151 ± 0.028,0.00409 ± 0.0015
UCCUCCUACAGCUUGCAUAGUAAUUAGAUA,0.179 ± 0.046,0.00553 ± 0.0026
UCCUCCUUCAGCUUCCAUAGUAUUUAGUUA,0.0522 ± 0.015,0.00448 ± 0.0019
UCCUGGUACAGCUUGCAUAGUAUUUACAAA,0.0693 ± 0.017,0.003 ± 0.002
UCCUGGUACACCUUGCAUAGUAUUUAGAUA,0.0475 ± 0.016,0.00278 ± 0.0024
UCCUGGAUGUCCUUGCAUAGUAUUUGAGUUA,0.169 ± 0.043,0.00517 ± 0.0037
UCCUCCUACAGGAUGCAUAGUAUUUAGAAA,0.0838 ± 0.015,0.00396 ± 0.0014
UCCUCCAUCAGCUUGCAUAGUAUUUUCAAA,0.0846 ± 0.02,0.00384 ± 0.0024
UCCUGGUACAGCUUGCAUAGUAUAAAGUAA,0.0705 ± 0.02,0.00243 ± 0.0022

Sequence,pre-steady-state target cleavage rate [1],pre-steady-state target cleavage rate [2]
UCCUGGAACAGCUUGCCAUAGUAUUUAGUUA,0.163 ± 0.018,0.0042 ± 0.0019
UCCUCCAUCAGCUUGCAUAGUAUUUAGAAA,0.0615 ± 0.017,0.00539 ± 0.0026
UCCUCCUACAGCUUGCAUAGAAUUUACAAA,0.0431 ± 0.015,0.00295 ± 0.0029
UCCUGGUACAGCUUGCAUAGUUAUUAGUAA,0.01 ± 0.0044,0.00807 ± 0.0043
UCCUGGAACAGCUUCCAUAGUAUUUAGUUA,0.0612 ± 0.017,0.00225 ± 0.0021
UCCUGCUACAGCUUGCAUAGUAAUUAGAAA,0.0259 ± 0.0091,0.00362 ± 0.0016
UCCUGGAACAGCUUGCAUAGUAAAUAGAAA,0.0493 ± 0.016,0.00337 ± 0.0028
UCCUGGUACAGCUUGCUUAGUAUUAAGUUA,0.163 ± 0.041,0.00311 ± 0.0027
UCCUCCUACAGCUUGCUUAGAAUUUAGUUA,0.0487 ± 0.011,0.00419 ± 0.002
UCCUGCUACAGCUAGCAUAGUAUUUUGUUA,0.244 ± 0.031,0.0057 ± 0.0021
UCCUCCUACAGCUUGCAUAGUAUUGUAGUUA,0.166 ± 0.045,0.0032 ± 0.0012
UCCUCCUUGUGCUUGCAUAGUAUUUACAAA,0.0181 ± 0.0068,0.00376 ± 0.0032
UCCUGCUACAGCUUGCAUAGUUAAUAGUUA,0.0263 ± 0.0097,0.00347 ± 0.0032
UCCUGCUACAGCAUGCAUACUAUUUAGUUA,0.148 ± 0.028,0.00525 ± 0.0021
UCCUGGAUCAGCUUCCAUAGUAUUUAGUUA,0.0318 ± 0.0085,0.00321 ± 0.0017
UCCUCCUACAGCUUGCAUAGUAUUAACUUA,0.0722 ± 0.018,0.00459 ± 0.0029
UCCUCCUACAGCUUGCAUAGUAUUGAGUUA,0.133 ± 0.026,0.00534 ± 0.002
UCCUGGAUGACCUAGCAUAGUAUUUAGUUA,0.0953 ± 0.022,0.0121 ± 0.0072
UCCUGGAACUGCUUGCAUAGUAUUUAGAUA,0.123 ± 0.023,0.00297 ± 0.002
UCCUCCUACAGCUAGCAUAGAAUUUAGUUA,0.0602 ± 0.011,0.00325 ± 0.0019
UCCUGGAACAGCUUGCAUAGUAUUGAGUUA,0.172 ± 0.029,0.00624 ± 0.0022
UCCUCCUACAGGUUGCAUAGUAUUUUCAAA,0.0497 ± 0.013,0.00306 ± 0.0021
UCCUCCUAGAGCUUCCAUAGUAUUUAGUUA,0.0812 ± 0.025,0.00302 ± 0.0014
UCCUGCUACAGCUUGCAUAGAAUUUAGAUA,0.0657 ± 0.021,0.00319 ± 0.0012
UCCUCCUACAGCUUGCAUACUAUUUACAAA,0.0449 ± 0.012,0.0038 ± 0.0031
UCCUGGAACAGCUUGCAUAGUAUUUUGAAA,0.0888 ± 0.027,0.00294 ± 0.0022
UCCUGGAUGAGCUUGCAUAGUAUUUAUUA,0.0142 ± 0.0067,0.00268 ± 0.0022
